Compound activity: PubChem BioAssay, Sanford-Burnham Center for Chemical Genomics
HIF-2a inh = HIF-2a inhibition; AID 624352; 0.72% of 360,000 active; 786-0 RCC cells HIF-2a reporter, luciferase luminescence, overnight; inhibition, % at 18.8 µM;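 active means inhibition of the luminescence signal of 40% or more relative to plate controls, in a single-dose primary screen at 18.75 µM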
TROY NFkB inh = inhibitors of TROY-dependent NF-kB signaling; Q293 LMP1-TROYcd NF-kB luciferase reporter, 4 h; inhibition, % at 10 µM; 0.98% of 360,000 active; AID 1347056;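 active means compounds whose plate-normalised and pattern-corrected inhibition of the luciferase reporter signal at the single screening dose is 50% or more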
Peg3 prom inh = Peg3 promoter activity inhibition | inhibition, % at 20 µM | 1.7% of 360,000 active | HeLa PEG-Prom luciferase reporter, luminescence, overnight;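 active means inhibition of at least 50% at 20 µM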
TWEAK Fn14 block = inhibitors of TWEAK-Fn14 interaction signaling. TWEAK-stimulated Fn14 reporter cells, luciferase luminescence, 8 h. 2% of 360,000 active. AID 1159606. inhibition, % at 10 µM; in the data active means inhibition above about 50%
KKLEB tox = reduces viability of KKLEB cystic fibrosis airway cells; KKLEB CF airway cells viability, ATPlite luminescence, overnight; hits give low values; cells stimulated with P. aeruginosa culture filtrate; AID 602141; 0.36% of 360,000 active; activity change (cytotoxicity), % at 5 µM;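 active means corrected activity change at or below -50% at 5 µM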
CF NFkB block = cystic fibrosis NF-kB activation inhibition; inhibition, % at 5 µM; 0.86% of 360,000 active; KKLEB NF-kB-GFP reporter, PAF-induced, GFP fluorescence overnight; AID 588850;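 active means at least 50% inhibition at 5 µM, scaled per plate between neutral and stimulator controls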;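 further: PAF is a Pseudomonas aeruginosa culture filtrate used as stimulus; plate controls were PAF-stimulated DMSO wells for no effect and unstimulated DMSO wells for full effect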
An asterisk follows results filed as active; x = no result shown. Sampled rows, rich in hits. Any-hit rate of the full collection: about 4%.

SMILES	HIF-2a inh	TROY NFkB inh	Peg3 prom inh	TWEAK Fn14 block	KKLEB tox	CF NFkB block
Nn1c(SCC(=O)Nc2ccc3c(c2)OCCO3)nnc1-c1ccccn1	3	7	-39	77*	6	-39
COC(=O)c1ccc(NC(=O)c2ccc[n+]([O-])c2)cc1	3	2	-2	87*	5	-1
Oc1ccc(N=Nc2ccccc2)o1	16	-24	38	45	-21	95*
COc1cccc(N=c2oc3ccccc3cc2-c2nc3ccccc3[nH]2)c1	-170	2	-116	75*	-17	4
O=S(=O)(c1ccc(NC(=S)NCCC(c2ccccc2)c2ccccc2)cc1)N1CCOCC1	10	39	47	56*	-5	13
Cn1c(SSc2ccc(-c3cccnc3)n2C)ccc1-c1cccnc1	34	49	6	69*	-16	46
COc1ccc(Cc2c(-c3ccco3)nc3ccc(Cl)cn23)c(C)c1	-6	-2	-15	30	-3	39
O=C(c1ccncc1)N1N=C(c2ccc(Cl)cc2)CC1c1ccccc1O (configuration not stated)	-235	-29	-406	-18	10	-8
O=C(O)c1ccc(N=NNc2cccc([N+](=O)[O-])c2)cc1	-162	-64	-187	15	0	6
CCC(CC)COC(=O)C1=C(C)NC(=O)NC1c1ccc(OC)cc1 (configuration not stated)	25	-8	30	10	1	-1
NS(=O)(=O)c1cccc(NC(=O)C(Cc2ccccc2)NC(=O)c2ccccc2)c1 (configuration not stated)	8	-1	1	-3	3	-18
Cn1c(N=Nc2ccccc2)nc2ccccc21	-25	40	-209	79*	-53*	-21
Cc1ccc(C)c(N2CCN(CCCNC(=O)Cn3cccc3C(=O)c3ccccc3C)CC2)c1	10	-2	107*	19	-25	36
CCOC(=O)CN1CC(C)(C)N(CC(=O)OCC)CC1(C)C	6	15	3	1	4	-12
CC(=O)Nc1ccc(NC(=O)c2ccc(S(=O)(=O)N(C)c3ccccc3)cc2)cc1	23	20	15	3	11	-14
O=C(Nc1ncc([N+](=O)[O-])s1)c1cccc([N+](=O)[O-])c1	-40	-14	-42	93*	-25	45
O=C(C1CCCN(S(=O)(=O)c2ccc(F)cc2)C1)N1CCCCC1 (configuration not stated)	4	6	-15	3	-2	14
C[C@@H]1CN([C@H](C)CO)S(=O)(=O)c2ccc(C#Cc3ccccc3)cc2O[C@H]1CN(C)C(=O)Nc1ccc2c(c1)OCO2	-67	-4	32	24	8	11
CCN(CC)C(=O)C1=C(C)N(Cc2ccccc2)C(=O)C(CC(=O)NC2CCCC2)C1 (configuration not stated)	6	1	-18	2	17	-21
CCC(C(=O)NC(C)(C)C)n1c(C(c2ccccc2)c2ccccc2)nc2ccccc21 (configuration not stated)	-2	x	x	x	x	x
Cc1cc(/C=C2\SC(=S)N(Cc3ccco3)C2=O)c(C)n1-c1ccccc1	-38	4	-165	62*	2	-14
CCc1nc2c(OCCn3cccc3)cccn2c1N(C)C(=O)c1ccc(C)cc1	-1	-2	-5	9	20	-8
CCOC(CNCc1cc(C)c2[nH]c3ccccc3c2c1C)OCC	22	-10	74*	-2	-19	20
CCc1cc2c(=O)nc3n(c2s1)Cc1ccccc1/C3=C(/O)c1ccc(F)cc1	-24	-1	33	100*	-8	-5
C=CC(=O)Nc1cccc(Oc2ccnc3[nH]ccc23)c1	-24	12	-11	29	-10	42
Cc1cccc(C)c1NC(=O)C(c1cccc2ccccc12)n1c(=O)c(-c2cc3ccccc3[nH]2)nc2ccccc21 (configuration not stated)	0	x	x	x	x	x
CC(=O)Nc1ccc(C=NNC(=O)c2ccc(NS(=O)(=O)c3cccs3)cc2)cc1	-36	8	100*	-12	8	-10
CN(C)/C(=N\S(=O)(=O)c1ccc(F)cc1)c1ccccc1	9	-2	-2	24	-10	5
